Screening data (PubChem)
HT1080 IDH1KD tx: kills HT-1080 cells with IDH1 knockdown | HT-1080 IDH1 knockdown viability, ATP luminescence, 48 h | Potency, µM (top dose mostly 46.1 µM), without a hit: at the top dose activity, negative = toxicity, most hits filed as cytotoxic | 2% of 360,000 active;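 also: potency is read from the fitted curve at half-maximal effect; 0% = DMSO wells and -100% = cell-free medium wells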
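In this qHTS, HT-1080 cells depleted of IDH1 are exposed for 48 h at 37 °C to compound titrations. Toxicity is scored from CellTiter-Glo luminescence, with DMSO as full viability and medium alone as none.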
IL-1B inflam inh: blocks inflammasome-driven IL-1 beta release; THP-1 LPS/ATP IL-1B secretion, AlphaLISA, 16 h; hits give low values; activity change, % at 57.5 µM; 4.7% of 360,000 active; AID 743279; in the data active = activity change below about -50%; inconclusive = mostly about -30% to -49%
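Secreted IL-1B measured by AlphaLISA bead assay after 16 h compound exposure of THP-1 cells; compounds (final up to 57.5 uM) added 1 h before LPS (250 ng/mL) and ATP (1.25 mM) stimulation; lower signal means less secretion.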
HT1080NT lethal: kills 2HG-producing HT-1080-NT fibrosarcoma cells; HT-1080-NT fibrosarcoma viability, CellTiter-Glo ATP luminescence, 48 h; Potency, µM (series often up to 46.1 µM), inactives show at the highest dose activity, negative = less viability, hits mostly cytotoxic; 1.6% of 360,000 active; AID 686970;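 also: NT is the 2HG producing partner of a matched IDH1 knockdown line; potency is read from the fitted curve at half-maximal effect; 0% = DMSO-treated cells and -100% = media-only wells without cells; nearly all actives have a fitted effect of over 55% in size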
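750 cells/well, RPMI + 5% FBS; 2 h settle, compound pin-transfer, 48 h at 37 degrees C. CellTiter-Glo 10 min RT, luminescence. Normalized to DMSO and media-only wells.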
DT40 TDP1 CPT: growth inhibition of DT40 Tdp1-/-;hTDP1 cells with camptothecin (screen for TDP1 inhibitors); chicken DT40 Tdp1-/-;hTDP1 cells + 20 nM CPT, ATP luminescence, 48 h; Potency, µM (titrated, usually from 46.2 µM), without a hit: top-dose activity change, negative = growth inhibition, most hits filed as inhibitors; 12% of 420,000 active; AID 686979; also: potency is read from the fitted curve at half-maximal effect; nearly all actives have a fitted effect of over 55% in size
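Chicken DT40 Tdp1-/- cells stably complemented with human TDP1 were seeded at 400 cells/well in medium containing 20 nM camptothecin, exposed to pin-transferred compounds, and grown at 37 °C for at least 48 hr. Viability was read as ATP luminescence.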
DT40 TDP1 no CPT: qHTS for Inhibitors of human tyrosyl-DNA phosphodiesterase 1 (TDP1): qHTS in cells in absence of CPT; Potency, µM (highest dose often 46.2 µM), inactives show at the highest dose activity change, negative = growth inhibition, hits mostly inhibitors; 15% of 420,000 active; DT40 Tdp1-/- hTDP1 cells, no CPT, ATP luminescence, 48 h; AID 686978, 2013; also: potency is read from the fitted curve at half-maximal effect; nearly all actives have a fitted effect of over 55% in size
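Compound effects on proliferation are scored in DT40 Tdp1-/-;hTDP1 cells in the absence of CPT. ATP levels (CellTiter-Glo luminescence) are recorded after a ≥48 hr, 37 °C incubation.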
Numbers without * were called inactive; ? = inconclusive; · = not tested or not shown; [ ] = dose if it differs, or a comment. Most compounds without a hit are left out; they make up all but 19% or so of the library. Unless noted, calls follow the shape of the dose curve; as a rule, active = well fitted curve in the direction sought with a large enough effect; inconclusive = small, poorly fitted or top-dose-only effect, or another doubt; inactive = no such curve, though single readings can be large; an effect the other way counts as inactive or inconclusive. Unless noted, % is scaled to controls: 0 for no effect and ±100 for the full control effect.

SMILES | HT1080 IDH1KD tx | IL-1B inflam inh | HT1080NT lethal | DT40 TDP1 CPT | DT40 TDP1 no CPT
CCOC(=O)C1CCN(CC(O)COC(CC)c2ccccc2)CC1 (configuration not stated) | 9% | -3 | 13% | 0% | -27%
Cc1ccc(C)c(NS(=O)(=O)c2cc3c4c(c2)CC(=O)N4CCC3)c1 | -2% | -13 | -3% | ? | -2%
O=C(O)CCC/C=C\C[C@@H]1CO[C@H](C(F)(F)F)O[C@@H]1c1ccccc1O | · | · | · | -2% | -4%
CSc1nnc2c3c4c(sc3nc(-n3nc(C)cc3C)n12)COC(C)(C)C4 | 1% | 5 | 2% | ? | 29µM*
CCOc1ccc(CNC(=O)c2cccn2-c2nnc(N3CCCCC3)s2)cc1OC | · | · | · | 26µM* | 16µM*
Cc1ccc(Oc2nc3c(C)cccn3c(=O)c2/C=C(\C#N)C(N)=O)cc1 | -8% | ? | -16% | ? | 13µM*
CC(=O)Nc1ccc(N=c2cc([N+](=O)[O-])cc(Cl)n2O)cc1 | ? | -53* | -2% | ? | 15µM*
CCc1ccccc1Nc1nc(N)nc(COC(=O)c2cccn2C)n1 | 6.3µM* | -3 | ? | -21% | -18%
CN1c2ccccc2C(C)(C)C12CC(CCl)=NO2 (configuration not stated) | 9% | -12 | 1% | 16µM* | 21µM*
Cc1cc2ccccc2nc1SCC(=O)NC1CCCC1 | 14% | 15 | 5% | ? | ?
CN(C)CCCOc1ccc(C(C)(C)c2ccccc2)cc1 | -3% | ? | -5% | ? | 18µM*
COc1cccc(-n2nc(C#N)c(Cl)cc2=O)c1 | 15µM* | -101* | 9.2µM* | 2.3µM* | 2.9µM*
O=c1c2ccccc2n2c(-c3ccc(F)cc3)nnc2n1Cc1ccccc1 | 10% | 8 | -1% | -5% | -27%
CCOC(=O)C1CCCN(Cc2nc3ccc([N+](=O)[O-])cc3c(=O)n2-c2ccc(OC)cc2OC)C1 (configuration not stated) | 8% | 62 | -5% | 16µM* | 23µM*
COC(=O)C1CN(C(=O)COc2ccccc2)c2ccccc2O1 (configuration not stated) | 24% | 22 | 9% | -3% | -8%
COc1cc2cc(CCCO)oc(=O)c2cc1OC | 2% | 1 | 13% | -1% | 13%
COCCCNC(=O)C1CCCN(S(=O)(=O)c2ccc(C)cc2)C1 (configuration not stated) | 1% | 25 | 11% | -2% | -14%
COc1ccccc1N(CC(=O)NCCSc1ccccn1)S(=O)(=O)c1ccccc1 | -10% | 34 | -4% | ? | ?
O=C(COc1ccc2ccccc2c1)N1CCN(C(=O)c2ccco2)CC1 | -6% | 11 | -2% | 10% | -9%
O=C(CNc1cccc2ccccc12)N/N=C/c1cccc(Oc2ccccc2)c1 | ? | -7 | ? | ? | 26µM*
CC(=O)c1ccc(NC(=O)CSc2cn[nH]n2)cc1 | 9% | -2 | 30% | -3% | -9%
CC(=O)c1cccc(Nc2c3c(nc4nc(-c5cccs5)nn24)CCCC3)c1 | · | · | · | ? | 18µM*
Cc1ccc(NC(=O)C2CCN(C(=O)OC(C)(C)C)CC2)cc1S(=O)(=O)N1CCCCC1 | -16% | -5 | -9% | ? | -51%
CCc1cc2c(=O)n(Cc3ccccc3)c(SC3CCOC3=O)nc2s1 (configuration not stated) | 3% | 9 | 18% | ? | ?
Cn1cc(C(=O)C(=O)N2CCCc3ccccc32)c2ccccc21 | ? | 21 | ? | 16µM* | 13µM*
SMILES | HT1080 IDH1KD tx | IL-1B inflam inh | HT1080NT lethal | DT40 TDP1 CPT | DT40 TDP1 no CPT
C[C@@H]1CCC(=O)N(C[C@@H](C)CSc2ccc(Br)cc2)CC1 | -14% | -19 | 0% | ? | 18µM*
CC(c1nc2ccccc2n1Cc1ccccc1)n1c(-c2cnccn2)nc2ccccc21 (configuration not stated) | ? | 24 | ? | 15µM* | 21µM*
O=C(Nc1ccc(Cl)cn1)C1CCCN(c2ncnc3c2nc2n3CCCCC2)C1 (configuration not stated) | 12% | -10 | 19% | 21µM* | 21µM*
CC(=O)O[C@@H]1[C@H](OC(=O)CC(C)C)c2c(ccc3ccc(=O)oc23)OC1(C)C | 7% | -2 | 7% | 26µM* | ?
CCOc1ccc(C(CCc2ccccc2)NC(=O)c2ccccc2F)cc1OCC (configuration not stated) | -23% | -21 | 13% | 35µM* | ?
Cc1nc(C(=O)N2CCc3c([nH]c4ccccc34)C2c2cc(F)ccc2F)cs1 (configuration not stated) | -19% | -9 | 0% | 2% | -9%
Cc1ccc(-c2cnc3c(c2)C(=O)N([C@H](C)CO)C[C@@H](C)[C@@H](CN(C)C(=O)Cc2ccccc2)O3)cc1 | -8% | ? | -8% | 0% | ?
Nc1ccc2nc(-c3cccs3)[nH]c2c1 | -23% | 4 | -9% | 21µM* | ?
O=C(Nc1ccc(F)cc1)c1nc2c(nnn2Cc2cccc3ccccc23)c(=O)[nH]1 | -2% | -98* | -3% | ? | 15µM*
Cc1cc(C)c(S(=O)(=O)c2ccccc2C)c(Cl)n1 | -22% | 0 | 1% | ? | -19%
CC1S/C(=N/N=C2CCC(C(C)(C)C)CC2)NC1=O (configuration not stated) | -2% | 51 | 0% | ? | ?
Cc1cccc(OCCCC(=O)NC(C)c2ccccc2)c1 (configuration not stated) | 10% | 2 | 12% | 15% | -11%
CC1CN=C2C(C(=O)Nc3ccccc3)=C(O)CC(c3ccccc3)N21 (configuration not stated) | -2% | -5 | 11% | ? | 23µM*
CC(C)CN(C(=O)COC(=O)c1ccc(Br)o1)c1c(N)n(Cc2ccccc2)c(=O)[nH]c1=O | -1% | -13 | 7% | -2% | 5%
COc1cccc(OCc2cc(=O)n3cc(C)sc3n2)c1 | · | · | · | -25% | ?
COCc1c(C(=O)N2CCC(N(C)C)C2)cnn1-c1ncc2c(n1)-c1ccccc1CCC2 (configuration not stated) | · | · | · | 5%[9.04 µM] | -6%
NS(=O)(=O)c1ccc(NCc2ccccc2OCc2ccccc2F)cc1 | -8% | -19 | -15% | ? | ?
Cc1cc2ccccn2c1C(=O)c1ccc(Cl)cc1 | -21% | -25 | -26% | -28% | -24%
CC(=O)O[C@H]1C2OC(=O)C(C)=C2[C@@H]2OC(=O)[C@]3(CCC4OC41C)OC23 (some centres not stated) | -7% | -72* | -1% | 15µM* | ?
CC(C)c1ccc(NC(=O)c2cc(-c3cc(F)ccc3OCC3CCCO3)n[nH]2)cc1 (configuration not stated) | 3% | -11 | 0% | ? | ?
